Only some compounds are listed: those with a hit (about 4.1% of all), similar ones and a draw of the others.
CHT allo act: CHT positive allosteric modulators, primary screen, cell-based, membrane potential dye, choline EC20 | High affinity choline transporter 1 (Homo sapiens), Q9GZV3 | CHT-expressing cells; hits give high values; LV-AA mutant CHT in HEK293 cells | B-score at 10 µM | 310,000 compounds, 0.49% hits | AID 488977, 2010;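 active = initial fluorescence not abnormally high and integrated response B-score, plate-corrected, over 3 SD above library mean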
Target sequence (Q9GZV3 whole entry, looked up): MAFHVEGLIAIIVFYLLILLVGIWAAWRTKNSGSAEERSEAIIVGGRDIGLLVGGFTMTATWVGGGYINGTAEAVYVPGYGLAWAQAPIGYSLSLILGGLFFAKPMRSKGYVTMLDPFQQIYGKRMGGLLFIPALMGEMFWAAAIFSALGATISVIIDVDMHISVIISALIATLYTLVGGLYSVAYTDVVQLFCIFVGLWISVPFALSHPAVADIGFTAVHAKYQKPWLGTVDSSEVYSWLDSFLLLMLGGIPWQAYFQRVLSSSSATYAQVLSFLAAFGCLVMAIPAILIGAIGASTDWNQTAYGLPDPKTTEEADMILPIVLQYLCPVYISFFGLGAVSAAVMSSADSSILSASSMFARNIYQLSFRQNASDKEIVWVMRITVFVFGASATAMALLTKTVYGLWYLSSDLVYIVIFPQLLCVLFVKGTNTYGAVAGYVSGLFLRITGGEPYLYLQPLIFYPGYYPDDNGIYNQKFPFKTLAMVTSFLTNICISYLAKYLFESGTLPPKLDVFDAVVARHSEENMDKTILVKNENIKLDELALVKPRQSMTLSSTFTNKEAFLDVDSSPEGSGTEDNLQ
MEKK2 mut-MEK5: MEK5 binding signal on mutant MEKK2 PB1, primary screen, biochemical, multiplex bead flow cytometry, Alexa488-MEK5; 290,000 compounds, 0.35% hits; Alexa488-MEK5 binding to MEKK2 mutant; AID 1530, 2009; percent response, % at 10 µM; in the data active = percent response above about 24%, passing the limit was not always enough
CHT inh: inhibitors of human choline transporter CHT; High affinity choline transporter 1 (Homo sapiens), Q9GZV3; CHT-expressing cells, membrane potential dye, choline response; hits give low values; B-score at 10 µM; 310,000 compounds, 0.86% hits; AID 488975, 2010;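 active = B-score over 3 SD under the library average, and starting fluorescence ratio not unusually high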;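 also: choline stimulus applied at its EC90 after an EC20 pre-addition; B-score computed on integrated fluorescence ratio after choline addition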
MEKK2 WT-MEK5: modulators of MEK5 binding to wildtype MEKK2, primary screen, biochemical, multiplex bead flow cytometry, Alexa488-MEK5; Alexa488-MEK5 binding to MEKK2 WT; actives lie on both sides; binding response (% of control), % at 10 µM; 290,000 compounds, 1.1% hits; in the data active = binding response below about 67% or above about 130%
Mot1-301 SUMO: yeast Mot1-301 growth rescue at high temperature, primary screen, SUMOylation pathway inhibitor project, S. cerevisiae, ATP luminescence, 38.5C | S. cerevisiae Mot1-301 growth rescue; percent above DMSO median, 100 means doubled | AID 2716, 2010 | growth rescue, % at 18.8 µM | 320,000 compounds, 1% hits;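 active = every valid replicate shows activation above 250% relative to neutral control wells; inactive = the rest, any valid replicate at or below 250%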;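 also: OY570 slx delta 5 strain wells were the positive control but not used for scaling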
MEKK3 PB1 HTS: modulators of MEKK3-MEK5 PB1 binding, primary screen, biochemical, wildtype MEKK3, multiplex bead flow cytometry, Alexa488-MEK5; 290,000 compounds, 1.4% hits; Mitogen-activated protein kinase kinase kinase 3 (Homo sapiens), Q99759; bead-based flow cytometry, Alexa488-MEK5 binding to MEKK3; actives lie on both sides; 0 = blocked by unlabeled MEK5, 100 = vehicle; binding response (% of control), % at 10 µM;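 active = binding response more than 3 SD above or below the average of its plate-row segment, actives on both sides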;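 also: Alexa488 bead fluorescence after subtracting the streptavidin-only scavenger bead signal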
CHT activ conf: CHT activators, confirmation, cell-based, membrane potential dye, duplicate; shares compounds with CHT allo act; activation, % at 10 µM; 2,500 compounds, 91% hits; AID 504833, 2011; CHT-expressing cells, membrane potential dye fluorescence (FDSS); % of choline EC20–EC90 response window; HEK293 expressing CHT LV-AA mutant; choline added at its EC20;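 active = primary screen active, with duplicate mean activation above negative control mean plus 3 SD, cut at about 11% in these data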
HEK293 MP dye: membrane potential response in parental HEK293 cells, counter-screen for CHT activator project, cell-based, membrane potential dye. shares compounds with CHT allo act. membrane potential dye fluorescence (FDSS); measured after EC20 choline addition. ratio readout change at 10 µM, hits read low. 2,500 compounds, 62% hits. AID 623908, 2012;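 active = duplicate-averaged ratio beyond 3 SD from buffer wells, up or down, though filed actives are nearly all decreases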
The depositor's hits bear a star; i = inactive; . = not tested or not shown.

SMILES	CHT allo act	MEKK2 mut-MEK5	CHT inh	MEKK2 WT-MEK5	Mot1-301 SUMO	MEKK3 PB1 HTS	CHT activ conf	HEK293 MP dye
CCN(C/C=C/c1ccccc1OC)Cc1ccccc1	i	4	i	107	-13	101	.	.
c1ccc2c(N3CCOCC3)nc(N3CCOCC3)nc2c1	12*	2	i	108	-29	103	48*	-86*
CCOC(=O)N1CCN(c2c(NCc3ccc(F)cc3)c(=O)c2=O)CC1	i	-23	i	84	140	80	4	i
OCCN1CCN(c2ncnc3ccc(Br)cc23)CC1	13*	8	i	104	.	104	38*	-30*
C=C(C)CNC(=S)NNC(=O)CCn1c2ccc(Cl)cc2c2cc(Cl)ccc21	i	-2	i	93	-26	99	.	.
O=C(C1CCN(Cc2ccc(F)cc2)CC1)N(CCc1ccccc1)Cc1ccccc1	6.8*	2	i	113	-8	122	29*	i
COCCNc1nc(SC)nc2sc3c(c12)CCN(C)C3	7.1*	-3	i	96	-9	94	38*	-44*
COc1ccc(/C=C(/C#N)c2cccnc2)cc1OC	i	-2	i	96	-6	95	.	.
COc1ccc(-n2c(Cn3c(=O)sc4ccccc43)nnc2SCC(=O)N2CCCC2)cc1	i	1	i	103	4	99	.	.
COc1ccc(Br)c(C(=O)N(C)CC(=O)Nc2ccc(N3CCOCC3)cc2)c1	i	.	i	.	12	.	.	.
O=C(COc1ncnc2ccccc12)c1ccc(Cl)cc1	i	2	i	102	394	107	.	.
Cc1cc(=O)n2nc(-c3ccc(C(F)(F)F)cc3)sc2n1	6.8*	4	i	110	195	106	42*	-35*
CCOC(=O)C(C)On1c(-c2ccc(Cl)cc2)nc2ccc([N+](=O)[O-])cc21 (configuration not stated)	i	3	i	102	12	101	.	.
COc1ccc(C(=O)C(CCCCC(CN(C)C)C(=O)c2ccc(OC)cc2)CN(C)C)cc1 (configuration not stated)	i	.	i	.	-9	.	15*	-27*
COc1ccc(-c2csc(N(CCCN(C)C)C(=O)c3cccs3)n2)cc1	i	12	i	130	-3	110	36*	-43*
CCCCCC[N+](C)(C)CCSSCC[N+](C)(C)CCCCCC	i	-8	i	96	-16	87	38*	-46*
COC(=O)C(NC(C)=O)(Nc1nc2ccc(C)cc2s1)C(F)(F)F (configuration not stated)	i	0	i	109	309	102	.	.
C[n+]1cccc2ccc3c(c21)OC(N)=C(C#N)C3c1ccccc1 (configuration not stated)	10*	1	i	86	-21	87	72*	-80*
Cc1cc(S(=O)(=O)N2c3ccc(F)cc3CCC2C)ccc1-n1cnnn1 (configuration not stated)	i	-1	i	97	98	100	.	.
Cc1ccc(-c2nc3c(=O)n(C)c4ccccc4c3o2)cc1	i	5	i	105	-6	103	.	.
O=C(Nc1cccnc1)c1cc(-c2ccc(Cl)cc2Cl)on1	i	-2	i	92	-10	96	.	.
C[n+]1cccc(C2C(C#N)=C(N)Oc3c2ccc2ccccc32)c1 (configuration not stated)	i	4	i	105	-10	102	43*	-57*
CCOC(=O)C1(Cc2ccccc2)CCN(CC2CC=CCC2)CC1 (configuration not stated)	i	-15	i	91	-9	96	2	i
O=C(Nc1ccc(Br)cc1)c1cccc(S(=O)(=O)Nc2ccccn2)c1	i	-1	i	98	67	99	.	.
O=c1cc(O)c2ccc(O)cc2o1	i	1	i	80	36	81	.	.
SMILES	CHT allo act	MEKK2 mut-MEK5	CHT inh	MEKK2 WT-MEK5	Mot1-301 SUMO	MEKK3 PB1 HTS	CHT activ conf	HEK293 MP dye
O=C1c2cnc3ncnn3c2CC2c3ccccc3CCN12 (configuration not stated)	i	-28	i	82	2	87	21*	-27*
Nc1ccc(N2CCCCC2)cc1N1CCCCC1	7.9*	.	i	.	-18	.	49*	-32*
O=C(CCC1CCCC1)c1c(O)c2ccccc2oc1=O	i	3	i	109	-1	107	.	.
COc1ccccc1CNC(=O)CCNC(=O)Cn1ccc2ccccc2c1=O	i	-2	i	103	-8	102	.	.
COc1ccc(S(=O)(=O)N2CCCCCC2)cc1NC(=O)c1c2c(nc3ccccc13)CCN(Cc1ccccc1)C2	i	-1	i	107	10	105	.	.
COc1cccc(N=c2oc3ccc(OC)cc3cc2-c2nc3ccccc3[nH]2)c1	i	-1	i	91	15	102	.	.
COc1c(N2C[C@@H]3CCCN[C@@H]3C2)c(F)cc2c(=O)c(C(=O)O)cn(C3CC3)c12	7.8*	5	i	122	-10	111	35*	-42*
Cc1cc[n+](CC(=O)c2cccc([N+](=O)[O-])c2)c2ccccc12	8.8*	1	i	99	-8	95	49*	-58*
Cc1ccc(C[n+]2cccc(-c3ccccc3)c2)c(C)c1	8.4*	-1	i	99	-11	97	59*	i
CCN1CCN(c2cc(C)c3cc(NC(=O)c4ccncc4)ccc3n2)CC1	i	17	i	114	-7	103	43*	-26*
CCOC(=O)c1cn(CC)c2ccc(Br)cc2c1=O	i	1	i	97	1	102	44*	-36*
